Laboratory results: the supplement of paper PMC11732987, “Enantioselective OTUD7B fragment discovery through chemoproteomics screening and high-throughput optimisation” (Communications Chemistry, 2025)

How the values were obtained:
Experiment in all cases: log2 ratio of Biotin-Ahx-Ub-VS probe labelling (fragment/DMSO); higher = less target engagement (more negative = stronger competition), active = hit call of the paper (q ≤ 0.05, log2 ratio ≤ -1)
Conditions in all cases: compound concentration: 200 uM; treatment time: 3 h
USP19 = target: T1, USP19 (UniProt O94966)
T1 sequence (whole entry): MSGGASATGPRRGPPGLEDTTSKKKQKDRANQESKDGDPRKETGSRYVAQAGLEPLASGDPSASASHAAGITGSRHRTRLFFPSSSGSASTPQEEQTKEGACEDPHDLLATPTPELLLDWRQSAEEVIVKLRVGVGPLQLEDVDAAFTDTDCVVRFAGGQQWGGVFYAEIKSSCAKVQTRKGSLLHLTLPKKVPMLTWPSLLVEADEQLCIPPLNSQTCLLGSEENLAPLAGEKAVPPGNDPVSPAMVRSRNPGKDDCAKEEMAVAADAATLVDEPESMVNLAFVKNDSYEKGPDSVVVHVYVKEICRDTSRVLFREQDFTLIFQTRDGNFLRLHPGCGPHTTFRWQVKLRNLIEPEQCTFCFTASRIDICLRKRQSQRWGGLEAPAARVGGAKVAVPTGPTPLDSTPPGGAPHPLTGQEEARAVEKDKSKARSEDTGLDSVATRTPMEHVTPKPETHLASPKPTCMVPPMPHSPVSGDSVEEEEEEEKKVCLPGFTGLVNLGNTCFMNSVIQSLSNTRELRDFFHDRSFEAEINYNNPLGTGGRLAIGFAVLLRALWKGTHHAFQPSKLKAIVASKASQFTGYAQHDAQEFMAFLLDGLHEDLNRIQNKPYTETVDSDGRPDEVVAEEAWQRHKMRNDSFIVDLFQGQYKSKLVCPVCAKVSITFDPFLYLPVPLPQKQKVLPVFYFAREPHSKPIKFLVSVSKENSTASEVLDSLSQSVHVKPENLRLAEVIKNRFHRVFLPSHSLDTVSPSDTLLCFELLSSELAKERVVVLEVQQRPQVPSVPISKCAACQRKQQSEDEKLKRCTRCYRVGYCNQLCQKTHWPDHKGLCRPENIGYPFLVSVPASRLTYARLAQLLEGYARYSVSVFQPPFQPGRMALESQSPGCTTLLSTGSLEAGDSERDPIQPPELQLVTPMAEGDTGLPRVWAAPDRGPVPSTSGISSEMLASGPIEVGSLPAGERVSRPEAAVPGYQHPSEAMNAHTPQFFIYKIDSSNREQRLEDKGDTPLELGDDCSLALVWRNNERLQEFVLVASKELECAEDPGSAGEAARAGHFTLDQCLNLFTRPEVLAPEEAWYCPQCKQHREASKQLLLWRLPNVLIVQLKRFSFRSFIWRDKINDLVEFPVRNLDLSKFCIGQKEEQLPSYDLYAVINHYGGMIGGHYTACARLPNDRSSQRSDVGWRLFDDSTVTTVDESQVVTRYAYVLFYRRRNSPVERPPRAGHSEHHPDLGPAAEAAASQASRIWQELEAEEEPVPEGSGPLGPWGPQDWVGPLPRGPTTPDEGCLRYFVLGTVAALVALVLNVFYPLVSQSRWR
How it was run: (§1)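 Global-median-normalised Spectronaut label-free quantities were compared by unpaired t-test, and values are average log2 ratios of fragment over vehicle. Only proteins with ≥2 unique peptides were used. HEK293T lysate (495 µg per sample) was treated in triplicate with fragment at 200 µM or vehicle for 3 h and then with Biotin-Ahx-Ub-VS at 0.5 µM final for 1 h. Labelled DUBs were then NeutrAvidin-enriched, digested with LysC and trypsin, and run by diaPASEF LC-MS/MS.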

USP22 = target: T2, USP22 (UniProt Q9UPT9)
T2 sequence (whole entry): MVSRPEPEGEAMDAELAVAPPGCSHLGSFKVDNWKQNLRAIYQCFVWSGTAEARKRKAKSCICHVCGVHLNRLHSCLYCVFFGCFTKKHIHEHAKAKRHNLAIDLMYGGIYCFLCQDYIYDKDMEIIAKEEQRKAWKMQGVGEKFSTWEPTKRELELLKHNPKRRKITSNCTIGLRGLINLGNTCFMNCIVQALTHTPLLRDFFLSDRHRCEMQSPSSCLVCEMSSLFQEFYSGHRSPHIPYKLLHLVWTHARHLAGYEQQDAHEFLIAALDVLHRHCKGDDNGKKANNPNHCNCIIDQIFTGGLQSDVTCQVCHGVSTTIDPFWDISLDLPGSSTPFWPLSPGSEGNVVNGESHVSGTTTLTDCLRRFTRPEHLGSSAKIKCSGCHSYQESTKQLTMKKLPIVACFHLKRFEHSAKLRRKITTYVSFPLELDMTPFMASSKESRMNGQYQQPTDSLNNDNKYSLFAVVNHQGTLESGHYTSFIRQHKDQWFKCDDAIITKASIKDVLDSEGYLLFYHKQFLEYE
How it was run: as §1

USP24 = USP24 (UniProt Q9UPU5)
Chain of USP24 (Q9UPU5 whole entry): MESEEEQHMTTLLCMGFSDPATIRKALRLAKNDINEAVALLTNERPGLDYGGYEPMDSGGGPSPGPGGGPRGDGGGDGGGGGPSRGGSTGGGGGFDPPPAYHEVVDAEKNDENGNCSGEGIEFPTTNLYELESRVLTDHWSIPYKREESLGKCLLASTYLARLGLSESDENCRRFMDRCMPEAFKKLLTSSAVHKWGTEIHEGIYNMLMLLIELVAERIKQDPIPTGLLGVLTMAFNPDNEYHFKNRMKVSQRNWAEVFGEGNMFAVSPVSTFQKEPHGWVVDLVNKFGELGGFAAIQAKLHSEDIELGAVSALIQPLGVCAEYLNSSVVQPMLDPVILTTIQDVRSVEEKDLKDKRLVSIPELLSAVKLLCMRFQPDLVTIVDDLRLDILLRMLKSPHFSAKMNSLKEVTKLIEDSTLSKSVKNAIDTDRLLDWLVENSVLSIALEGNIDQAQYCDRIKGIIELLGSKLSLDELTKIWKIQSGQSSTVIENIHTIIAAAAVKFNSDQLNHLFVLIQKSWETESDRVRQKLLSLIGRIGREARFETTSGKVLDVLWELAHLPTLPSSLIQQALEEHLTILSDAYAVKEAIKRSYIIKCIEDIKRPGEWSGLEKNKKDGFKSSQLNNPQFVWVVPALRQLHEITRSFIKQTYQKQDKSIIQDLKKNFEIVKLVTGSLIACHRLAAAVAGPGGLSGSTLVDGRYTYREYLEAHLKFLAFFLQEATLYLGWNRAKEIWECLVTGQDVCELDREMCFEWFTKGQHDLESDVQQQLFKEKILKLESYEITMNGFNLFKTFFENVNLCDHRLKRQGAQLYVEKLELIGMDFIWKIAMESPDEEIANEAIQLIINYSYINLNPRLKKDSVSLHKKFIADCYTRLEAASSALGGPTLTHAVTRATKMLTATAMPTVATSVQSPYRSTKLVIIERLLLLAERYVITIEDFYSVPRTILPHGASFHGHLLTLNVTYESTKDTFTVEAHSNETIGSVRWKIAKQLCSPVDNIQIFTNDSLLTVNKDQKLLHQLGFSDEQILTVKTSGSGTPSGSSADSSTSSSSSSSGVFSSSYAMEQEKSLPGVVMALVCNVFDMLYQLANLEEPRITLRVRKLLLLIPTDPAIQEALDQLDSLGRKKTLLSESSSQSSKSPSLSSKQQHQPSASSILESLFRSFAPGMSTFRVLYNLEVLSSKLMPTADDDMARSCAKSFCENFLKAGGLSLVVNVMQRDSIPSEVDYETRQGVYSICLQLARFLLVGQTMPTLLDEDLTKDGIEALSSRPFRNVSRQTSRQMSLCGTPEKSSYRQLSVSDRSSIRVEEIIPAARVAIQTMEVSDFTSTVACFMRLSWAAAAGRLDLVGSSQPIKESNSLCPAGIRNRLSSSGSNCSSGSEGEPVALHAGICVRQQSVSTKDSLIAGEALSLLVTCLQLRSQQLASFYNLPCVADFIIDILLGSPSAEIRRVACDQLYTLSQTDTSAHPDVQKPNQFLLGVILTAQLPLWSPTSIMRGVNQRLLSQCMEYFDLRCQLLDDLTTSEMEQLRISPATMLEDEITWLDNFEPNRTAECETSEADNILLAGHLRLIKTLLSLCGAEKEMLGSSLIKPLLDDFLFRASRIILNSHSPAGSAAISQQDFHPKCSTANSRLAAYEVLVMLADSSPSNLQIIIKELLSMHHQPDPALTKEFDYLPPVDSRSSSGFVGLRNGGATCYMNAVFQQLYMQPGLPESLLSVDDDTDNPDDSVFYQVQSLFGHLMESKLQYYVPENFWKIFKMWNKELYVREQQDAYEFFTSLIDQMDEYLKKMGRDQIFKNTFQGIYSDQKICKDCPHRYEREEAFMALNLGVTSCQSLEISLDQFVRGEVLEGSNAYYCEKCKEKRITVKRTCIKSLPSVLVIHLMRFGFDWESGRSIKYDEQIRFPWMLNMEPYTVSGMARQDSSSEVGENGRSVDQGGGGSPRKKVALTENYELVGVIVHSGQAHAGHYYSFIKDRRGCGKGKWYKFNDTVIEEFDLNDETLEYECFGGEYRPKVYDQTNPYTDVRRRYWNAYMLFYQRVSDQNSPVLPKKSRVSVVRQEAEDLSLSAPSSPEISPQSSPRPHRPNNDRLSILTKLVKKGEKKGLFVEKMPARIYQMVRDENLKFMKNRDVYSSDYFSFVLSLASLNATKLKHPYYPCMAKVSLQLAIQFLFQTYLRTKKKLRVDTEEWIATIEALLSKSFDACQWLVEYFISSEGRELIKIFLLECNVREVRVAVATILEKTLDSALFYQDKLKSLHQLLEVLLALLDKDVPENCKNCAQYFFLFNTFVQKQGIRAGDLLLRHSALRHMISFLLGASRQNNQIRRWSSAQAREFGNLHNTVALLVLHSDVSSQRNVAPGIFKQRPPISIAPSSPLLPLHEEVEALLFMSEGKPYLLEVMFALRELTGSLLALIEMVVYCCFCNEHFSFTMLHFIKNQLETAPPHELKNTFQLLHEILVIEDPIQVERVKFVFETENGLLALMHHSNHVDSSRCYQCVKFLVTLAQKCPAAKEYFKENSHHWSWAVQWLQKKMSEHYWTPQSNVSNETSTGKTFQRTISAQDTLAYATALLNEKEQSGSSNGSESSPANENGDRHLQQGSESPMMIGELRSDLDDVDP
How it was run: as §1

USP25 = target: T3, USP25 (UniProt Q9UHP3)
T3 sequence (whole entry): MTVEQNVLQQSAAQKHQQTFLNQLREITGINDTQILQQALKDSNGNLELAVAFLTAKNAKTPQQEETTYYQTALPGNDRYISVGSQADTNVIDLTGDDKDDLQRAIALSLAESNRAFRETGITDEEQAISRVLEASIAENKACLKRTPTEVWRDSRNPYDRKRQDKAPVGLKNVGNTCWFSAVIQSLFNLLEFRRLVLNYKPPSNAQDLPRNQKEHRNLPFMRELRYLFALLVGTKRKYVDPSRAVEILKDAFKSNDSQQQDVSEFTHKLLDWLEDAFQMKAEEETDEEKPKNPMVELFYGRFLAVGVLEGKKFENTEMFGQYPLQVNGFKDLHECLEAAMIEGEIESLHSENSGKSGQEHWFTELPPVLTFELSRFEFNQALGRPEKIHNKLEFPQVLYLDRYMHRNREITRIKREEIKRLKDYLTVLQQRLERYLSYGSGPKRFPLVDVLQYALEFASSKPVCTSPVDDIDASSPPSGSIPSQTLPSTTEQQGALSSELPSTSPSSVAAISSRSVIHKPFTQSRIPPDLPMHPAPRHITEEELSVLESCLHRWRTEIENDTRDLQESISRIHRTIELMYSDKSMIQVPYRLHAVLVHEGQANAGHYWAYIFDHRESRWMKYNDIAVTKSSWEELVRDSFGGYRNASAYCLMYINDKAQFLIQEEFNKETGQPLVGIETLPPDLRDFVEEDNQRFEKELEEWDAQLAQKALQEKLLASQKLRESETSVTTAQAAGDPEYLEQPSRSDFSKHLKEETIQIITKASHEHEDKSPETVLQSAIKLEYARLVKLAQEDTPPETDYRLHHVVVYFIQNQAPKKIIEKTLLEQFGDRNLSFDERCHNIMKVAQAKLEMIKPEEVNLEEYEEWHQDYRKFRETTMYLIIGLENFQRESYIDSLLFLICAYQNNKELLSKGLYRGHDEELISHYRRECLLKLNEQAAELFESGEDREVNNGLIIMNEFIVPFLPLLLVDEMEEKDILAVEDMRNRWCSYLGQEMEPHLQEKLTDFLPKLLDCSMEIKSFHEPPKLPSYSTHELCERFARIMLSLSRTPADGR
How it was run: as §1

USP28 = target: T4, USP28 (UniProt Q96RU2)
T4 sequence (whole entry): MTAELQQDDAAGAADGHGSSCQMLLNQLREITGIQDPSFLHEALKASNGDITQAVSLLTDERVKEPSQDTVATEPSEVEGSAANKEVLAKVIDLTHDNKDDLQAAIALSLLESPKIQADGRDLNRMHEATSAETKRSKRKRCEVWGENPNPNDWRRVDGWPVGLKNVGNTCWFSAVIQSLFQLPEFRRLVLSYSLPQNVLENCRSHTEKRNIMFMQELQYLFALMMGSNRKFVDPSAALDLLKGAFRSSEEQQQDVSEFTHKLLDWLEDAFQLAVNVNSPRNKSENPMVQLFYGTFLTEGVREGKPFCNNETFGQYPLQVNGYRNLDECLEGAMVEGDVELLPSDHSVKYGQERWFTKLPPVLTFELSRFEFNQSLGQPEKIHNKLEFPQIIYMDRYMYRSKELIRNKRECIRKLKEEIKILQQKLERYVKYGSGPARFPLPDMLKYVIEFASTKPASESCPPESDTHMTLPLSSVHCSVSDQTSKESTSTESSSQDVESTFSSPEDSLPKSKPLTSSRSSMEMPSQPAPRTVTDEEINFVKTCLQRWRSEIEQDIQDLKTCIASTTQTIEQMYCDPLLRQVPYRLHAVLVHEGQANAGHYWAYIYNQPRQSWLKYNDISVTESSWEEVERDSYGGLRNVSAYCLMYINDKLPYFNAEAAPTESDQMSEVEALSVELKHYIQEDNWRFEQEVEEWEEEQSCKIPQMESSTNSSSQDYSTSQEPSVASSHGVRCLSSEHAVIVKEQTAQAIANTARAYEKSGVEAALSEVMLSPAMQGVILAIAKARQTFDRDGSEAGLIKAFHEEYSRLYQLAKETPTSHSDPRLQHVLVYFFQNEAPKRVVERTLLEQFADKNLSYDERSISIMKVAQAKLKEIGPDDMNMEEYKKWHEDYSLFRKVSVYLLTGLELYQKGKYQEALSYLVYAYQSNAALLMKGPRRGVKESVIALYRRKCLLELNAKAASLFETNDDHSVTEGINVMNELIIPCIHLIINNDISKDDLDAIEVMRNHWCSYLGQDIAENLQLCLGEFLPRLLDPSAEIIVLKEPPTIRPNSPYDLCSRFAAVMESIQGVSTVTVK
How it was run: as §1

Measured: log2 ratio of Biotin-Ahx-Ub-VS probe labelling

Cl.O=C(CCl)N1CCN(Cc2ccccc2)CC1
inactive: USP19 -0.21 | USP22 -0.403 | USP24 -0.611 | USP25 -0.226 | USP28 -0.511
